Many of the other results were omitted from the sample, so hits are more common in it than they were.
SF1 inhibitor – inhibitors of human SF-1, primary screen, cell-based, CHO-K1, Gal4-SF-1 LBD, luciferase luminescence | Steroidogenic factor 1 (Homo sapiens), Q13285 | CHO-K1 Gal4-SF-1 LBD luciferase reporter | inhibition, % at 10 µM | 65,000 compounds, 0.55% hits | AID 525, 2006;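 active means inhibition above the mean inhibition of all tested compounds plus 3 SD, cut at about 48% in these data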
Target sequence (Q13285 whole entry, looked up, the tested form may be a part): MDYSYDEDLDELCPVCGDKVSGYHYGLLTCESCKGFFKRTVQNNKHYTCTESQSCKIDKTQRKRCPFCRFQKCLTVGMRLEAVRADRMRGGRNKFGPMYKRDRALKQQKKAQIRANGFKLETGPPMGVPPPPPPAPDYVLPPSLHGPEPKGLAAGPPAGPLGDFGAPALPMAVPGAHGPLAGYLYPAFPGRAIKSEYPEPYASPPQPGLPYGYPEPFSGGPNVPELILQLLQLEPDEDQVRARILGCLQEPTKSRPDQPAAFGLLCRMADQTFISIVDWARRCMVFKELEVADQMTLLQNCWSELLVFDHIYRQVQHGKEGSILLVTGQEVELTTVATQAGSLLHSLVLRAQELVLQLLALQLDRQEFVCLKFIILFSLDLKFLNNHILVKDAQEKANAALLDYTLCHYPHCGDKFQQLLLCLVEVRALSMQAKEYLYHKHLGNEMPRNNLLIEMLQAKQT
Each line names hits and unclear results; the compound was inactive in the other large screens.

COc1ccc(-n2ncc3c(NCc4ccccn4)ncnc32)cc1	none
CCOc1ccc(C(C)=O)cc1CSc1nnc(-c2cccs2)n1CC1CCCO1 (stereo not drawn)	none
c1csc(CSc2nc3ccccc3s2)c1	none
Nc1c(C(=O)Nc2ccc3c(c2)OCCO3)nnn1CCc1ccccc1	none
CC(=O)Nc1cccc(NC(=O)c2cc3ccccc3o2)c1	none
CCC(NC(=O)Nc1nnc(C(F)(F)F)s1)(C(F)(F)F)C(F)(F)F	SF1 inhibitor 94
CCOc1ccccc1N(CC(=O)Nc1ccc(C)cc1)S(C)(=O)=O	none
CCc1sc(C(=O)N2CCN(S(C)(=O)=O)CC2)cc1Br	none
Nc1c(C(=O)Nc2ccc(Cl)cc2)oc2ccccc12	none
COC(=O)C1=CN(C2CC2)C=C(C(=O)OC)C1c1ccccc1OC	none
CN(C)CCCOC(=O)c1ccc(Br)cc1	none
CCn1c(SCC(=O)NCCOc2ccccc2)nc2ccccc2c1=O	none
COc1ccccc1CC1(C)NC(=O)N(CC(=O)N2CC(C)OC(C)C2)C1=O (stereo not drawn)	none
CCOC(=O)CSC(CC)C(=O)Nc1nnc(C(C)C)s1 (stereo not drawn)	none
COC(=O)COc1ccc(S(=O)(=O)NCc2ccncc2)cc1	none
COC(=O)C1=C(CN2CCCc3ccccc32)NC(=O)NC1c1ccc(F)cc1 (stereo not drawn)	SF1 inhibitor 75
COc1ccc(N(C)S(=O)(=O)c2c(C)[nH]c(=O)[nH]c2=O)cc1	none
CSc1nc(C)cc(OCNC(=O)c2cccs2)n1	none
CCOc1ccccc1-n1c(SCC(=O)Nc2ccc(CC)cc2)nc2n[nH]c(C)c2c1=N	SF1 inhibitor 84
COc1cccc2sc(Nc3nc(-c4ccccn4)cs3)nc12	SF1 inhibitor 96
Cc1ccnc(SCC(=O)Nc2sc3c(c2C#N)CCCC3)n1	SF1 inhibitor 76.0
COc1ccc(C(=O)NC(=O)Nc2cc(C)ccn2)cc1	SF1 inhibitor 89
COc1ccc(N2CCN(C(c3cccs3)C(C)NC(=O)c3ccco3)CC2)cc1 (stereo not drawn)	none
COc1cc(CNC2CCC(C)C2)cc(OC)c1 (stereo not drawn)	none
Cc1cc(C(=O)CNCc2ccco2)c(C)n1-c1ccc(F)cc1	none
CCCCS(=O)(=O)/C=C\C=C/S(=O)(=O)CCCC	SF1 inhibitor 95.8
O=C(CCn1nc(-c2ccccc2)c2ccccc2c1=O)NCC1CCCO1 (stereo not drawn)	none
CCOc1cc(N2CCOCC2)c(OCC)cc1NC(=O)CSc1cccc[n+]1[O-]	none
CCN(CC)S(=O)(=O)c1cc(C(=O)Nc2ccc(Cl)cn2)ccc1C	none
CCOc1ccc(-c2cc(CCCC(=O)NCCCOC)no2)cc1	SF1 inhibitor 58
CCOC(=O)c1c(N)sc(C(=O)Nc2ccc3c(c2)OCO3)c1C	SF1 inhibitor 53
c1ccc(-c2csc(Nc3cccnc3)n2)nc1	none
O=c1c2cnn(-c3ccc(F)cc3)c2ncn1Cc1ccccn1	none
CCn1c(CC(=O)Nc2ccc(C)cc2)nnc1SCC(=O)NCc1ccccc1	none
CCOc1ccccc1-c1nc(-c2ccc(C)nc2OC)no1	none
CC1CCCN(c2ncnc3c2cnn3-c2ccccc2)C1 (stereo not drawn)	SF1 inhibitor 48.2
O=S(=O)(c1cccc(C(F)(F)F)c1)N1CCC(O)(c2cccnc2)CC1	none
CN(C)CCOC(=O)C1(c2ccccc2)CCOCC1	none
O=S1(=O)C=C(Sc2nc3cc(Cl)ccc3o2)c2ccccc21	SF1 inhibitor 71
c1cnc2c(SCc3ccc(-c4nnco4)cc3)cccc2c1	none
CC(C)CCSc1nc(N)c(C#N)cc1C#N	none
COC(=O)c1ccc(CSc2nnnn2-c2ccccc2)o1	none
O=c1c2ccccc2nc2sc3ccccc3n12	none
Cc1cnc(NC(=O)c2ccco2)s1	none
COC(=O)c1ccc(CSc2nc3c(cnn3-c3ccccc3)c(=O)[nH]2)o1	none
COC(=O)C1=[N+]([O-])OC(C(=O)OC)C1c1c[nH]c2ccccc12 (stereo not drawn)	none
CCOC(=O)CSc1nnc(CNC(=O)c2ccc(OC)cc2OC)n1-c1ccc(OC)cc1	none
C=CS(=O)(=O)c1ccc(Oc2ccc(S(=O)(=O)C=C)cc2)cc1	SF1 inhibitor 97
O=C1CC(NCCN2CCOCC2)C(=O)N1Cc1ccc(N2CCCC2=O)cc1 (stereo not drawn)	none
CCCCN(CCCC)S(=O)(=O)c1ccc(C(=O)Nc2nnc(CSC)o2)cc1	SF1 inhibitor 55.2
COc1ccc(C(=O)Nc2nnc(C(F)(F)F)s2)cc1	none
COCCn1c(C2CCCCC2)nc2sc3ccccc3c(=O)c2c1=O	none
CC1(C)CC(=O)C(CC2=C(O)CC(C)(C)CC2=O)=C(O)C1	none
COc1cc(C(=O)Nc2ccc(N(C)C)cc2)cc(OC)c1OC	none
COc1cccc(C(=O)N2CCN(Cc3cccc(F)c3)CC2)c1	none
Cc1noc(C(=O)Nc2ccc3c(c2)OCO3)c1Cl	none
COc1ccc(C(=O)Nn2c(SCC(=O)NCc3ccco3)nc3ccccc3c2=O)cc1	SF1 inhibitor 62
CCCn1nc(Oc2nc(SC)nc(N(C)C)n2)ccc1=O	none
COc1ccc(-c2nc(SC)n(C(=O)c3ccco3)n2)cc1	none
CCCc1nnc(NC(=O)CCC(=O)N2CCCCCC2)s1	none
O=C(COc1ccc(Cl)cc1Cl)NC1CCSC1=O (stereo not drawn)	none
O=C(Nc1cccc(-c2nc3cc(Cl)ccc3o2)c1)C1CCCO1 (stereo not drawn)	none
COc1ccc(CCNc2nnc(Sc3nnnn3-c3ccccc3)s2)cc1OC	SF1 inhibitor 68
O=C(CCOc1ccccc1)Nc1ccc(S(=O)(=O)N2CCCC2)cc1	none
Cn1c(SCC(=O)Nc2cc(=O)n(C)c(=O)n2C)nnc1-c1cccs1	none
CCN(CC)S(=O)(=O)c1ccc(C(=O)NCc2n[nH]c(=S)n2Cc2ccccc2)cc1	none
CCSc1nnc(NC(=O)c2nn(C(C)C)c(=O)c3ccccc23)s1	none
CN(C)S(=O)(=O)c1ccc(C(=O)Nc2ccc(CN3CCCC3)cc2)cc1	none
O=C(NCCc1ccccc1)c1cc(-c2ccc3c(c2)OCO3)on1	none
CN1CC(=O)N(C)c2ncn(Cc3ccccc3)c2C1=O	none
CC1(C)C2CCC1(C)C(OC(=O)CSc1nc(N)cc(=O)[nH]1)C2 (stereo not drawn)	none
Cc1nn(-c2nc3ccccc3s2)c(N)c1-c1ccccc1	none
COCCCNC(=O)CCN1C(=O)COc2ccccc21	none
CCC(=O)NC1(C(F)(F)F)C(=O)NC(C)=C1C#N (stereo not drawn)	none
COc1ccc(-c2cc(C(=O)N3CCCCC3)no2)cc1OC	none
COC(=O)C1=C(CN2CCN(C)CC2)NC(=O)NC1c1cc(C)ccc1C (stereo not drawn)	none
Cn1c(=O)c2c(nc(N3CCOCC3)n2CCCNC2=NCCC2)n(C)c1=O	none
O=C(Nc1ccc2c(c1)OCCO2)c1cnc2n(c1=O)CCS2	none
O=C(c1cc(-c2cccc(O)c2)on1)N1CCN(C(c2ccccc2)c2ccccc2)CC1	none
Cc1c(C(=O)Nc2ccccc2)sc2nc(-c3ccccc3)cn12	none
COC(=O)c1c(-c2cccnc2)csc1NC(=O)c1cc(C)on1	none
COc1cc(/C=N/O)ccc1OCc1ccc(C(=O)O)cc1	SF1 inhibitor 90.6
NC(=O)c1cc(Cl)cn(-c2ccccc2)c1=O	none
CCOC(=O)c1cnn2c(C)cc(-c3ccccc3)nc12	none
Cc1c(N=C2SCC(=O)N2c2c(C)n(C)n(-c3ccccc3)c2=O)c(=O)n(-c2ccccc2)n1C	none
CCOC(=O)c1c(N)sc2c1CCS(=O)(=O)C2	none
CC(=O)C1=C(c2ccccc2)NC(=O)NC1c1ccccc1OCC#N (stereo not drawn)	none
O=C(Nc1nnc(C2CCCCC2)s1)c1ccco1	none
CN1C2C=C3C(C#N)=C(N)C(C#N)(C#N)[C@@H](c4ccc(Cl)cc4)[C@@H]3C1CC2 (stereo partly drawn)	SF1 inhibitor 49
CCOc1ccc(OCc2cccc(C(=O)N3CCOCC3)c2)cc1	SF1 inhibitor 61.6
O=C(c1ccc2c(c1)OCO2)N1CCN(c2ccc(F)cc2)CC1	none
